A number with no mark means an inactive call. Records with an inconclusive call do not appear. Calls of active or inactive are those of the source. Unless noted, calls follow the shape of the dose curve; as a rule, active = well fitted curve in either direction with a large enough effect (not every such curve was filed as active); inconclusive = small, poorly fitted or top-dose-only effect, or another doubt; inactive = flat fitted curve, though single readings scatter.
Experiments:
[1] = biological target: Lysosomal acid glucosylceramidase (Homo sapiens) (UniProt P04062); experiment: Glucocerebrosidase-p2 (AID 348; in the data active = potency below about 10 µM; also: potency is read from the fitted curve at half-maximal effect); details: purified GBA, blue fluorogenic substrate, 40 min
Chain of Lysosomal acid glucosylceramidase (Homo sapiens) (P04062 whole entry, looked up): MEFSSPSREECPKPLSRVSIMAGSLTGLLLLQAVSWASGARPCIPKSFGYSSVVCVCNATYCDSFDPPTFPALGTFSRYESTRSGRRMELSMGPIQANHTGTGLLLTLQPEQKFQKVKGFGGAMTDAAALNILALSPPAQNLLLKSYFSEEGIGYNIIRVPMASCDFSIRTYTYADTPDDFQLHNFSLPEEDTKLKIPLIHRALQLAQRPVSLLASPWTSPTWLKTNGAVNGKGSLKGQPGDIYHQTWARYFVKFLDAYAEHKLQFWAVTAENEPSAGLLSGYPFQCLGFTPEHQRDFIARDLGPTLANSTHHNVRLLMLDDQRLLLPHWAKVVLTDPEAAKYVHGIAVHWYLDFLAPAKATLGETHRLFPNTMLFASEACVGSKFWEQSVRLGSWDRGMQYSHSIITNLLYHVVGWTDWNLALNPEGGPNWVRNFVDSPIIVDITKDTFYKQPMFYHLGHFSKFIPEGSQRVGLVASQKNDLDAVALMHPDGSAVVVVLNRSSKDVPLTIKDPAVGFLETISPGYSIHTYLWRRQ
How it was run: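 Compounds titrated from 0.6 nM upwards against 0.2 nM enzyme in pH 5.9 citric acid/KH2PO4, taurocholate, tween-20; blue fluorogenic substrate 80 uM, 40 min room temperature, stopped and read Ex 365/Em 440 for AC50.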

[2] = AP1 Signaling Pathway (AID 357); details: ME-180 AP-1-bla reporter, EGF-induced, beta-lactamase ratio, 5 h; at 7.69 µM (top of the series) unless noted;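 also: ME-180 reporter cells stimulated with EGF at its EC50 level; % is scaled to controls: 0 for no effect and ±100 for the full control effect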
How it was run: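 AP-1-bla ME-180 cells, Opti-MEM + 0.5% dialyzed FBS, plated overnight 37 °C. Cpd titration + EC50 EGF, 5 h 37 °C. CCF4 2.5 h RT; ex 405, em 460/530 ratio → %activity, AC50.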

[3] = biological target: Cytochrome P450 1A2 (Homo sapiens) (UniProt P05177); experiment: p450-cyp1a2 (AID 410; calls by dose curve; also: potency is read from the fitted curve at half-maximal effect;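 as to activity change, negative = inhibition: -100% = full effect of reference inhibitor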); details: recombinant CYP1A2, luciferin-ME demethylation, luminescence; series mostly up to 11.4 µM
Chain of Cytochrome P450 1A2 (Homo sapiens) (P05177 whole entry, looked up): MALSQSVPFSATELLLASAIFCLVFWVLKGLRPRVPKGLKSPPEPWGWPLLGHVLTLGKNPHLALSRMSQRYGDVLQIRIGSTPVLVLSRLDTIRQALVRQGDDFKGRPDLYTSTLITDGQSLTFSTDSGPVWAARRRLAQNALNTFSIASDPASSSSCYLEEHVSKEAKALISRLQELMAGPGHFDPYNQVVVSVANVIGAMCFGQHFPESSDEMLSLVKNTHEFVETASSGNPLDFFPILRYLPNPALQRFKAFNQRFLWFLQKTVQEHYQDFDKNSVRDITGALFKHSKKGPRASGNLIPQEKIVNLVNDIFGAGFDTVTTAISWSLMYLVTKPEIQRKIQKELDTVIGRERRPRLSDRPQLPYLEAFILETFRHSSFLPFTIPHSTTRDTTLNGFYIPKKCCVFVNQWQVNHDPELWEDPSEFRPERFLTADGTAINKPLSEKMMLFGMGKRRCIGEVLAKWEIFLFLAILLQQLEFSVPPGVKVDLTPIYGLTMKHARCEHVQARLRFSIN
How it was run: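 20nM CYP1A2 with 100uM Luciferin-ME (at Km) in 100mM KPO4; compound preincubated 10 min, NADPH regeneration added, 60 min at room temperature. Luciferin quantified by luminescence after detection reagent; normalized to 57 uM furafylline.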

[4] = NFAT Signaling Pathway (AID 444); details: Jurkat NFAT-bla M1, carbachol, beta-lactamase ratio, 5 h; at 7.69 µM (top of the series) unless noted;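 also: carbachol stimulus at about its EC50 of 1 µM final; % is scaled to controls: 0 for no effect and ±100 for the full control effect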
How it was run: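 Jurkat cells with NFAT-driven β-lactamase reporter and co-expressed M1 receptor, stimulated with carbachol (final 1 uM, ~EC50), compound titration, 5 h at 37 °C. CCF4 loaded 1 h at RT; 460/530 nm ratio gave %activity and AC50.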

[5] = Stat Signaling Pathway (AID 446); details: ME-180 SIE beta-lactamase reporter, IL-6 stimulated, 5 h; at 7.69 µM (top of the series) unless noted;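 also: ME-180 cervical cancer cells given 40 pM IL-6 alongside compound; SIE-controlled beta-lactamase reporter measured as 460/530 nm FRET emission ratio; % is scaled to controls: 0 for no effect and ±100 for the full control effect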
How it was run: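 ME-180 SIE-bla cells; overnight plating; cpd + IL-6 40 pM, 5 h, 37 C; LiveBLAzer 2.5 h RT; 460/530 nm emission ratio. Normalized to 300 pM IL-6 and 125 nM JAK inhibitor controls.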

[6] = biological target: Glucocorticoid receptor (Homo sapiens) (UniProt P04150); experiment: GR-GFP Redistribution (AID 450;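 active = compounds whose dose series gives a full or clear partial fitted curve of increased nuclear translocation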; also: potency is read from the fitted curve at half-maximal effect); details: U2OS GR-GFP nuclear translocation, laser cytometry, 2 h
Chain of Glucocorticoid receptor (Homo sapiens) (P04150 whole entry, looked up, the tested form may be a part): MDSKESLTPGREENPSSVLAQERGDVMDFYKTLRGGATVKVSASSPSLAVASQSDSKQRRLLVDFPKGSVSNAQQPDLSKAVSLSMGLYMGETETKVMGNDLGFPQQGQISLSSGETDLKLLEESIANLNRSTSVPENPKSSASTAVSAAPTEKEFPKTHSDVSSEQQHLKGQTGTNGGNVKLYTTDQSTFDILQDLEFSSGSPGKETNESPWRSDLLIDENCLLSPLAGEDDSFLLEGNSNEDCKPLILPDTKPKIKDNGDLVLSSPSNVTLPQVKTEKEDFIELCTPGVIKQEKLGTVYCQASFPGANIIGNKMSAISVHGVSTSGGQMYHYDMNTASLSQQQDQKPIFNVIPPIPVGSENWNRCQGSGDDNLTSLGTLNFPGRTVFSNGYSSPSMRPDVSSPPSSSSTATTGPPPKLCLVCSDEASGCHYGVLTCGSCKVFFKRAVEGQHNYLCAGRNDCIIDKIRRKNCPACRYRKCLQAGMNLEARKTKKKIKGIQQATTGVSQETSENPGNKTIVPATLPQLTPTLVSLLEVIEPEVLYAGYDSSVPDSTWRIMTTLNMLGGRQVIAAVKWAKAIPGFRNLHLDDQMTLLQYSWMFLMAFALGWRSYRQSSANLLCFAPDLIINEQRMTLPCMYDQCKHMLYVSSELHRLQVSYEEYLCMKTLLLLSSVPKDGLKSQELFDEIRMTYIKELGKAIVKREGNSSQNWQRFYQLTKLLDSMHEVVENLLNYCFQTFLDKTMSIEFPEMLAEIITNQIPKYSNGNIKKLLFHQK

[7] = biological target: Glucocorticoid receptor (Homo sapiens) (UniProt P04150); experiment: GR-EFC Redistribution (AID 451; calls by dose curve; also: potency is read from the fitted curve at half-maximal effect); details: CHO-K1 GR-EFC translocation, beta-gal luminescence, 2 h
How it was run: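 CHO-K1 cells expressing nuclear EA and GR-ED fragments of b-gal; compounds titrated up to 46 uM final, 2 h at 37 C. GR nuclear translocation read as complemented b-gal luminescence after 1 h RT detection.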

[8] = biological target: Mitogen-activated protein kinase 10 (Mus musculus) (UniProt Q61831); experiment: JNK3 AlphaScreen Assay (AID 530); details: JNK3 lysate, c-Jun phosphorylation; series mostly up to 11.4 µM;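 also: kinase came from lysate of stimulated human HepG2 cells; signal reports phosphorylation of biotinylated GST-cJun 1-79 at Ser73 with 10 µM ATP; % is scaled to controls: 0 for no effect and ±100 for the full control effect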
How it was run: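 Pre-activated (IL-1β/TNFα) JNK3 in HepG2 lysates phosphorylates biotin-GST-cJun(1-79), 10 uM ATP; anti-phospho-cJun(Ser73) AlphaScreen read at room temperature, pH 7.6 Tris buffer. Compounds pre-incubated 15 min as titrations.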

[9] = biological target: 3',5'-cyclic-AMP phosphodiesterase 4B (Homo sapiens) (UniProt Q07343); experiment: qHTS Assay for Inhibitors of PDE-IV (AID 607; active = well fitted activation curve with a large enough effect in the main read-out, with a control signal flat, not every such curve was filed as active; also: % of control where 0% means no effect); details: HEK293 ACTOne CNG channel cells, membrane potential fluorescence; series mostly up to 22.9 µM
Chain of 3',5'-cyclic-AMP phosphodiesterase 4B (Homo sapiens) (Q07343 whole entry, looked up): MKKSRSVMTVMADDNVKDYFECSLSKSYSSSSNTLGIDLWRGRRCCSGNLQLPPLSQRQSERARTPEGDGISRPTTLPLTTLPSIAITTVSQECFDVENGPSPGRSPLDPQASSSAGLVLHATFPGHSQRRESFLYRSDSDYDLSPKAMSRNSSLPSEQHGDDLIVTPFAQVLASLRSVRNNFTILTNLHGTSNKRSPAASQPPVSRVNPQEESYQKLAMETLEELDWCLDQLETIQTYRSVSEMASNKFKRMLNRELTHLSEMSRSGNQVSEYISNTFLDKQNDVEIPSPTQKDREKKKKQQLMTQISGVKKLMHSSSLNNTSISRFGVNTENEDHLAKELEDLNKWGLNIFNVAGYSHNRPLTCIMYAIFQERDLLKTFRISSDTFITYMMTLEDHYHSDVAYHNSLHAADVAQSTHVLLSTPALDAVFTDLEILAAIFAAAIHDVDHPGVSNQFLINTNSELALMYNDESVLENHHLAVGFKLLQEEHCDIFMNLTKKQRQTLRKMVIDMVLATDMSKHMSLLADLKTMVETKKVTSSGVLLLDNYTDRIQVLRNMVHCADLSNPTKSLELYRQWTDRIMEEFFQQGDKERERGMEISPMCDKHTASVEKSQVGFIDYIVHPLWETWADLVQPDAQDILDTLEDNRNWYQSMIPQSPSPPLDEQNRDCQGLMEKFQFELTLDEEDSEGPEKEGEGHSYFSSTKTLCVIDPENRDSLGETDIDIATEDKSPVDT
How it was run: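 ACTOne HEK293 cells carry a modified cAMP-gated CNG channel and express endogenous PDE4; plated 1000 cells/well, compounds up to 22.9 uM final. Membrane-potential dye fluorescence (ex 535/em 590) was read; parental cells received 10 uM forskolin + 100 uM RO 20-1724.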

[10] = biological target: Cytochrome P450 3A4 (Homo sapiens) (UniProt P08684); experiment: qHTS Assay for Activators of Cytochrome P450 3A4 (AID 885; active = well fitted curve in the direction sought with a large enough effect; an effect the other way counts as inactive or inconclusive; also: nearly all actives have a fitted effect of over 65% in size); details: recombinant CYP3A4, Luciferin-PPXE luminescence, 60 min; series mostly up to 11.4 µM
Chain of Cytochrome P450 3A4 (Homo sapiens) (P08684 whole entry, looked up): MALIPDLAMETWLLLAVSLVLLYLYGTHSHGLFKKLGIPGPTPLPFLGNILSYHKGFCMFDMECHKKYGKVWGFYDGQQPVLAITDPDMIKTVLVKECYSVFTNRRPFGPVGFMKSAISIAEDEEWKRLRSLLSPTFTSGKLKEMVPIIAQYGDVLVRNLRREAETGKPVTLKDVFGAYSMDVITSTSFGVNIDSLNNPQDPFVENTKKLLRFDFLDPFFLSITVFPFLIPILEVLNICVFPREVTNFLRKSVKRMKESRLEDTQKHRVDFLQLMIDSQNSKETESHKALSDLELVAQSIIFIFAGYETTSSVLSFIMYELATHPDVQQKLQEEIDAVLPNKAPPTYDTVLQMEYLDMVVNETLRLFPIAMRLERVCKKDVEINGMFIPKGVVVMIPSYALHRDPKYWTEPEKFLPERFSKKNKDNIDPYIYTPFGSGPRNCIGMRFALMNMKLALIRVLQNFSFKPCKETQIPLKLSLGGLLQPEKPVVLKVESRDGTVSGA
How it was run: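 20nM CYP3A4 + 25uM Luciferin-PPXE (=KM), 200mM KPO4; cpd 10 min RT; NADPH regen, 60 min RT; stop w/ detection buffer, 20 min; luminescence. Normalized to 57 uM ketoconazole.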

[11] = biological target: Cytochrome P450 2C19 (Homo sapiens) (UniProt P33261); experiment: qHTS Assay for Inhibitors and Substrates of Cytochrome P450 2C19 (AID 899; active = well fitted curve in the direction sought with a large enough effect; an effect the other way counts as inactive or inconclusive; also: nearly all actives have a fitted effect of over 60% in size; also: potency is read from the fitted curve at half-maximal effect); details: recombinant CYP2C19, luciferin-H EGE luminescence; series mostly up to 11.4 µM
Chain of Cytochrome P450 2C19 (Homo sapiens) (P33261 whole entry, looked up): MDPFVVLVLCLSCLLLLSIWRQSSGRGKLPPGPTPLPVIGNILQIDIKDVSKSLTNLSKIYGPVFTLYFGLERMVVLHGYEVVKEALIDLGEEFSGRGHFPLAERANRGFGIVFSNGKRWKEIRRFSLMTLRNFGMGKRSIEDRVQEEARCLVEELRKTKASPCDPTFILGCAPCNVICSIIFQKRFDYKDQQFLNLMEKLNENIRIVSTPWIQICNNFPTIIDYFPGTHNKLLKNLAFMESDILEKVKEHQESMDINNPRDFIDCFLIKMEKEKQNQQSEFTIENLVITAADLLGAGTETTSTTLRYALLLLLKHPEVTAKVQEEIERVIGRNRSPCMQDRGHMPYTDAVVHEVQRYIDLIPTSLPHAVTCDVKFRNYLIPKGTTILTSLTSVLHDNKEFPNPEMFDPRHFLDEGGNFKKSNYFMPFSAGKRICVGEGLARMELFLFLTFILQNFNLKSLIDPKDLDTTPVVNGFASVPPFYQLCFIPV
How it was run: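 5 nM human CYP2C19 with 10uM Luciferin-H EGE (at KM) in 50mM KPO4, compound preincubated 10 min at 37C, then NADPH regeneration for 60 min at 37C. Luciferin read by luminescence after detection reagent; normalized to 57uM ketoconazole as full inhibition.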

[12] = biological target: Cytochrome P450 2D6 (Homo sapiens) (UniProt P10635); experiment: qHTS Assay for Inhibitors and Substrates of Cytochrome P450 2D6 (AID 891; active = well fitted curve in the direction sought with a large enough effect; an effect the other way counts as inactive or inconclusive; also: nearly all actives have a fitted effect of over 60% in size; also: potency is read from the fitted curve at half-maximal effect); details: recombinant CYP2D6, luciferin-ME EGE luminescence; series mostly up to 11.4 µM
Chain of Cytochrome P450 2D6 (Homo sapiens) (P10635 whole entry, looked up): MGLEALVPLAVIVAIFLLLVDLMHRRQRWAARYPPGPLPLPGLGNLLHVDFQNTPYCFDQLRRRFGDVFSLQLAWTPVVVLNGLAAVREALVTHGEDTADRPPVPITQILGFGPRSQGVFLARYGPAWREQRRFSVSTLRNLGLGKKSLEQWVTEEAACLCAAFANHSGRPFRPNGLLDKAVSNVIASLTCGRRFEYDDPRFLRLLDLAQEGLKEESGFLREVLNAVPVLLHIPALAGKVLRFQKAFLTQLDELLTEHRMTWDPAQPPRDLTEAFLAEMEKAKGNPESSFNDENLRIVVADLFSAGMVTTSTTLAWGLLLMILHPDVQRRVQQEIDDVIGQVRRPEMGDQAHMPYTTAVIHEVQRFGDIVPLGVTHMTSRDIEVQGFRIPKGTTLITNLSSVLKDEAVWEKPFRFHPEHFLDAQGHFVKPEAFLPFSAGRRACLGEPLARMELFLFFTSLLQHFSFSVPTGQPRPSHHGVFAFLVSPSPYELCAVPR
How it was run: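 Human CYP2D6 (5 nM) with 30 uM Luciferin-ME EGE (at Km) in 100 mM KPO4, compound preincubated 10 min, then NADPH regeneration system for 60 min at room temperature. Luciferin read by luminescence; normalized to 1.43 uM quinidine.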

[13] = qHTS Assay for Identification of Small Molecule Agonists for Hypoxia Response Element Signaling Pathway (AID 914; active = well fitted activation curve with a large enough effect in the signal ratio, with a control signal flat, not every such curve was filed as active; the % refers to the signal ratio; also: % of control where 0% means no effect); details: ME-180 (cervical carcinoma) HRE-bla reporter, beta-lactamase ratio, CoCl2, 17 h; activation: active compounds read high
How it was run: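 AC50 values come from titration-series %Activity, taken as the 460/530nm ratio of CCF4 fluorescence (excitation 405nm). CellSensor HRE-bla ME-180 cells were treated 17 hours at 37 C with compound plus an EC50 level of CoCl2.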

| SMILES | Potency [1] [µM] | activity change, negative = inhibition [2] [%] | Potency [3] | activity change, negative = inhibition [4] [%] | activity, negative = inhibition [5] [%] | Potency [6] [µM] | Potency [7] [µM] | Potency [8] | Potency [9] | Potency [10] | Potency [11] | Potency [12] | activity change, negative = inhibition [3] | activation [13] [%] |
| --- | --- | --- | --- | --- | --- | --- | --- | --- | --- | --- | --- | --- | --- | --- |
| COc1cc2c(cc1OC)C(CCN)=NCC2 | > 11.4 | 7.92 | 5.01 µM (active) | -11.2 | 8.17 | > 46 | > 9.22 | inactive | inactive | inactive | inactive | – | – | – |
| CCCCN1CSC(=S)N(Cc2ccccc2)C1 | > 11.4 | 3.6 | 3.98 µM (active) | -0.909 | 2.92 | > 46 | > 9.22 | inactive | inactive | inactive | 1.26 µM (active) | – | – | – |
| O=C(O)c1ccc(/C=N\N=C2c3ccccc3-c3ccccc32)cc1 | > 11.4 | -12.4 | 0.126 µM (active) | -25.2 | -6.87 | > 46 | > 9.22 | inactive | inactive | – | – | inactive | – | – |
| O=c1cnc2cnc(Oc3ccccc3)nc2n1Cc1ccc(F)cc1 | > 11.4 | -8.79 | 15.8 µM (active) | -4.49 | 18.8 | > 9.22 | > 46 | inactive | inactive | inactive | 2.51 µM (active) | – | – | – |
| Cc1ccc(C)c(NC(=O)NCc2ccc(Cl)cc2)c1 | > 11.4 | 4.89 | 0.794 µM (active) | -4.37 | 8.15 | > 46 | > 9.22 | inactive | inactive | inactive | 1.58 µM (active) | 3.98 µM (active) | – | – |
| Nc1ccccc1SCc1csc(-c2ccc(Cl)cc2)n1 | > 11.4 | -17.2 | 0.631 µM (active) | -25.4 | -11.2 | > 46 | > 9.22 | inactive | inactive | inactive | 0.501 µM (active) | – | – | – |
| Cc1[nH]c2c(C)ccc(C)c2c1CC(=O)O | > 11.4 | -6.88 | 3.16 µM (active) | 10.6 | 9.85 | > 46 | > 9.22 | inactive | inactive | inactive | 0.316 µM (active) | – | – | – |
| CC1=NCC[N@@+]1(CCc1ccccc1)Cc1ccccc1 | > 11.4 | -5.92 | inactive | -20.4 | 11.6 | > 46 | > 9.22 | inactive | inactive | – | – | 0.0501 µM (active) | – | – |
| O=C(O)NCC1CCCCC1 (tested in a mixture with another compound) | > 11.4 | 23.3 | inactive | 22.8 | -1.59 | > 46 | > 9.22 | inactive | inactive | – | – | 3.98 µM (active) | – | – |
| NNC(=O)c1ccc[n+](CCc2ccccc2)c1 | > 11.4 | 11.3 | inactive | -4.8 | -0.167 | > 46 | > 9.22 | inactive | inactive | – | – | 2 µM (active) | – | – |
| Cc1cc(O)c(C(C)C)cc1NC(=O)Nc1cccc2ccccc12 | > 11.4 | -27.4 | 0.794 µM (active) | -15.2 | -19 | > 46 | > 9.22 | inactive | inactive | inactive | 0.0501 µM (active) | – | – | – |
| CN1CCN(c2ccncc2S(=O)(=O)N2CCN(C)CC2)CC1 | > 11.4 | 5.65 | – | -16.5 | 8.15 | > 46 | > 9.22 | inactive | inactive | inactive | – | – | -7.4% [at 2.29 µM] | 7.59 |
| N=C(N)SCc1ccc(Cl)cc1Cl (tested in a mixture with another compound) | > 11.4 | 23.5 | 3.98 µM (active) | -21.9 | -9.66 | > 46 | > 9.22 | inactive | inactive | – | – | 3.16 µM (active) | – | – |
| O=C1/C(=C/c2cccnc2)SC(=S)N1Cc1ccco1 | > 11.4 | 0.116 | 0.501 µM (active) | -2.58 | -9.72 | > 46 | > 9.22 | inactive | inactive | inactive | 3.16 µM (active) | – | – | – |

Source: PubChem BioAssay (NCATS)
